Assay outcomes: PubChem BioAssay, National Center for Advancing Translational Sciences (NCATS)
This is a sample that favours compounds with a hit; in the whole collection about 21% have one here.
Pf growth 96h = Primary qHTS for delayed death inhibitors of the malarial parasite plastid, 96 hour incubation; P. falciparum luciferase reporter growth, 96 h; Potency, µM (highest dose often 28.7 µM), for inactives: at the top dose activity change, negative = inhibition, usual class: inhibitors; 320,000 tested, 6.9% active; further: potency means the concentration at half of the fitted maximal effect; on the % scale 0 is the no-effect control and ±100 the full control effect
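96 h incubation, 37 C, 5% CO2, of luciferase-reporter P. falciparum-infected RBCs (2% hematocrit, 0.05% parasitemia final) with test compounds; endpoint luminescence.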
Pf growth 48h = Primary qHTS for delayed death inhibitors of the malarial parasite plastid, 48 hour incubation; P. falciparum luciferase growth in erythrocytes, 48 h; Potency, µM (doses to about 28.7 µM), for the others: at the highest dose activity change, negative = inhibition, usual class: inhibitors; 310,000 tested, 5.9% active; further: potency means the concentration at half of the fitted maximal effect; on the % scale 0 is the no-effect control and ±100 the full control effect
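Luciferase-expressing P. falciparum in infected erythrocytes (2% hematocrit, 0.1% parasitemia final) in RPMI 1640/0.5% Albumax were exposed to compound for 48 hours at 37 C, 5% CO2; growth read as luminescence.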
CHX counter = Cycloheximide Counterscreen for Small Molecule Inhibitors of Shiga Toxin; 300,000 tested, 12% active; max response, %; cell reporter, cycloheximide protein synthesis inhibition counterscreen; AID 2314, 2010; in the data active means max response mostly above about 13%, no sharp cut-off; inactive means mostly below about 14%; further: read at 38.3 µM for the half of the compounds with a filed dose; 0% is about no effect
Sm TGR block = qHTS Assay for the Inhibitors of Schistosoma Mansoni Peroxiredoxins; AID 485364, 2010; Potency, µM (doses to about 114 µM), for the others: top-dose activity change, negative = inhibition, hits mostly inhibitors; 360,000 tested, 3% active; purified TGR, DTNB reduction, TNB absorbance 405 nm; Schistosoma mansoni thioredoxin glutathione reductase (TGR), Q962Y6; further: potency means the concentration at half of the fitted maximal effect; on the % scale 0 is the no-effect control and ±100 the full control effect; nearly all actives have a fitted effect of over 60% in size
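Kinetic colorimetric format: TGR-catalysed, NADPH-driven DTNB reduction monitored via TNB absorbance. Enzyme dispensed at 20 nM; compound exposure 15 min at room temperature before reaction start.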
NS1 function inh = qHTS Assay for Inhibitors of Influenza NS1 Protein Function. Potency, µM (titrated, usually from 46.1 µM), for the others: at the top dose activity, positive = more growth. 270,000 tested, 0.4% active. AID 2326, 2010; calls by dose curve; further: potency means the concentration at half of the fitted maximal effect; actives are rising curves; nearly all actives have a fitted effect of over 50% in size
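A cell-based growth assay was used: compounds that relieve NS1-induced slow growth of budding yeast raise OD600. Assay medium was yeast nitrogen base with ammonium sulphate and -URA supplement, pH 6.0, with 2% galactose.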
Shiga inhibitor = A qHTS for Small Molecule Inhibitors of Shiga Toxin. inhibition, % at 38.7 µM. Vero cells, Shiga toxin protein synthesis inhibition reporter. 290,000 tested, 9.2% active; in the data active means inhibition mostly above about 28%, no sharp cut-off; inactive means mostly below about 43%; further: 0% is about no effect
* marks the source's active call; other numbers are inactive results; ? = inconclusive; . = not tested or not shown; [ ] = remark or other dose. Unless noted, the call rests on the fitted dose curve; in most records, active means well fitted curve in the direction sought with a large enough effect; inconclusive means small, poorly fitted or top-dose-only effect, or another doubt; inactive means no such curve, though single readings can be large; an effect the other way counts as inactive or inconclusive.

SMILES	Pf growth 96h	Pf growth 48h	CHX counter	Sm TGR block	NS1 function inh	Shiga inhibitor
C=CCNCCCCOc1ccc(Br)cc1C	9.3µM*	-21%	-5	-19%	-6%	15
Cc1ccc(C(=O)Nc2ccc3c(c2)CCC3)cc1S(=O)(=O)N1CCOCC1	18%[5.75 µM]	-17%[5.75 µM]	34*	9%	.	98*
CC(=O)Nc1ccc(S(=O)(=O)NCC(=O)OCC(=O)NCc2ccco2)cc1	21%	?	.	?	.	.
C[C@H](O)C(N)C(=O)O (stereo partly drawn)	.	.	-4	.	.	-9
COc1ccc(OC)c(CCNC(=O)Cn2cccc2C(=O)c2ccccc2)c1	20%	5%	-1	-12%	-3%	-10
Clc1ccc(OCc2nnc3n2N=C(c2ccc4c(c2)OCCO4)CS3)c(Cl)c1	18%	?	15*	7%	-23%	15
Cc1cc(N2CCOCC2)n2ncc(-c3ccccc3Cl)c2n1	201%	85%	41*	12%	-12%	88*
CSc1ccccc1NC(=O)c1cc2ncc(Br)cn2n1	20%	63%	18*	-13%	0%	94*
COc1ccc(-c2cnn3c(C)cc(C)nc23)cc1OC	.	.	.	1%	.	.
COc1cc(OC)cc(C2=NC3(CCC(C)CC3)NC2=S)c1 (stereo not drawn)	-7%	10µM*	-4	10%	.	53
Cc1ccc(S(=O)(=O)NCCC(=O)NCc2ccco2)cc1	11%	1%	-4	0%	1%	-2
Cc1cc(C)nc(-n2ncc3c2CC(c2ccccc2)CC3=O)n1 (stereo not drawn)	?	-28%	-2	6%	8%	-6
COC(=O)C1=C(c2ccc3ccccc3c2)C[C@@H]2CC[C@H]1N2C(=O)N1CCC(C)CC1	?	9.3µM*	.	-16%	.	.
O=C(C1=C[C@H](c2ccccc2)C[C@H](OCc2ccc(CO)cc2)O1)N1CCCCCCC1	?	?	-1	1%	0%	20
CCCCOc1ccc(C(=O)Nc2ccc(N3CCN(C(=O)C(C)C)CC3)cc2)cc1	.	9.3µM*	-4	-16%	2%	-6
Cc1c(CC(=O)O)c(=O)oc2c(C)c(OCc3ccc(F)cc3F)ccc12	26%	9%[0.00184 µM]	1	6%	2%	-10
CC(C)Oc1cccc(C(=O)Nc2ccc(N3CCN(C)CC3)cc2)c1	?	24%	26*	40µM*	14%	.
CN(C[C@H](Cc1ccccc1)N(C[C@H](CC1CCCCC1)N(CCc1ccccc1)N=O)N=O)N=O	?	-2%	1	-35%	1%	-8
CN(C)S(=O)(=O)N1CCC(Oc2ccc(C(=O)NC3Cc4ccccc4C3)cc2)CC1	?	?	22*	4%	?	106*
O=c1cc(CSc2ccc(Cl)cc2)nc(-c2ccccn2)[nH]1	1.9µM*	2.3µM*	-2	-3%	-96%	3
Cc1ccc(NC(=O)CN(C)C(=O)c2cc(-c3ccccc3)nn2-c2ccccc2)cc1	-8%	27%	.	4%	.	.
COc1ccc(/C=C2\CN(Cc3ccccc3)C/C(=C\c3ccc(OC)cc3OC)C2=O)c(OC)c1	?	?	-1	-22%	13%	-7
Cc1ccc(NC(=O)NNC(=O)C2CC(c3cccs3)=NO2)cc1 (stereo not drawn)	24%	8%	0	9%	2%	22
COc1ccc(-[n+]2c(-c3ccccc3)cc(-c3ccccc3)cc2-c2ccccc2)cc1	0.29µM*	0.83µM*	.	-16%	.	.
CC/C=C\C/C=C\C/C=C\C/C=C\C/C=C\CCCC(=O)O	-23%	2%	.	.	.	.
SMILES	Pf growth 96h	Pf growth 48h	CHX counter	Sm TGR block	NS1 function inh	Shiga inhibitor
CCCCN(CC)CCNC(=O)c1cc2c(-c3ccc(Cl)cc3)nn(C)c2s1	-1%	0.33µM*	-2	13%	-7%	-4
CCOc1ccc(/C(O)=C2/C(=O)C(=O)N(CCN(CC)CC)C2c2cccs2)cc1 (stereo not drawn)	30%	33%	43*	22µM*	-6%	51*
CC(NC(=O)c1ccc(S(C)(=O)=O)cc1)c1cccc2ccccc12 (stereo not drawn)	21%	?	1	-1%	-9%	-3
Cc1ccc(Cl)cc1NC(=O)CN(C)S(=O)(=O)c1ccc2c(c1)n(C)c(=O)c(=O)n2C	.	.	.	1%	.	.
CCN(CC)CCOc1ccc2c(c1)C(=O)c1cc(OCCN(CC)CC)ccc1-2	6µM*	4.3µM*	.	.	.	.
CCCCCCC/C=C\CCCCCCCCC(=O)O	.	.	.	.	12%	.
C=CCOc1cccc(C2/C(=C(\O)c3ccc(F)cc3)C(=O)C(=O)N2CCN(C)C)c1 (stereo not drawn)	.	6%	2	?	-6%	-11
CN(C)CC(O)CN(c1ccccc1)c1ccccc1 (stereo not drawn)	10%	7%	-1	11%	1%	11
CC(C)NS(=O)(=O)c1ccc(CCC(=O)NCc2ccco2)cc1	33%	4%	-3	45µM*	5%	28
CCC(Sc1ncccc1C(=O)OCCN1CCCC1=O)C(=O)NCc1ccco1 (stereo not drawn)	?	?	-1	45µM*	?	8
Cc1cc(C)cc(OCCCn2c(CCNC(=O)C3CCCCC3)nc3ccccc32)c1	.	.	18	0%	.	59
Cc1sc(NC(=O)CCl)c(C(=O)c2ccccc2)c1C	92%	13µM*	12*	7.9µM*	-36%	-7
COc1ccc(Br)cc1C(=O)NC(=S)Nc1ccc(CN2CCOCC2)cc1	4.7µM*	?	10	-23%	-32%	3
CCc1cccc(C)c1NC(=O)CCS(=O)(=O)c1ccc2c(c1)oc(=O)n2C	.	.	.	25µM*	.	.
Cc1cc([N+](=O)[O-])nn1CC(=O)N1CCN(Cc2ccccc2)CC1	10µM*	?	-7	1%	.	9
O=C(/C=C/c1cccc(Oc2ccccc2)c1)N1CCOCC1	354%	76%	34*	4%	0%	86*
C=CCn1c(-c2cc3c(s2)CCC(CC)C3)n[nH]c1=S (stereo not drawn)	40%	18%	24*	0%	.	36
COc1ccc2c(C)c(Cc3ccccc3)c(=O)oc2c1OC	9%	12µM*	1	-15%	-41%	14
CCSc1nnc2ccc(-c3ccc(OC)c(OC)c3)nn12	35%	-22%	25*	1%	-8%	19
COc1cc(NC(=O)CCS(=O)(=O)c2ccc3c(c2)oc(=O)n3C)cc(OC)c1OC	2.3µM*	-29%	1	-25%	10%	-7
CC(C)c1ccccc1NC(=O)c1cnccn1	.	32%	4	-2%	-7%	17
O=C(CCNS(=O)(=O)c1cccs1)NCc1ccco1	12%	34%	-1	79µM*	11%	-3
